We go through 40 compounds from PubChem BioAssay (Tox21).

Inconclusive results are not listed. The source made the active and inactive calls. The call rests on the fitted dose curve.
On the % scale 0 is the no-effect control and ±100 the full control effect; potency means the concentration at half of the fitted maximal effect.

The target in the experiment is Acetylcholinesterase (Homo sapiens) (UniProt P22303). Nature of the experiment: Acetylcholinesterase (AChE) small molecule antagonists: fluorescence cell-based qHTS assay (AID 1347398). Further: nearly all actives have a fitted effect of over 50% in size. As to conditions: SH-SY5Y cells; Potency: AChE activity; outcome: AChE activity; series mostly up to 115 µM; activity change, negative = inhibition: at the top concentration. The method, boiled down: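 Using neuroblastoma SH-SY5Y cells as the enzyme source, test chemicals are preincubated 30 min at 37 C; AChE-driven acetylthiocholine cleavage is then quantified by thiocholine-dependent Thiolite Green fluorescence after 40 min at room temperature.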
Acetylcholinesterase (Homo sapiens), sequence (P22303 whole entry, looked up): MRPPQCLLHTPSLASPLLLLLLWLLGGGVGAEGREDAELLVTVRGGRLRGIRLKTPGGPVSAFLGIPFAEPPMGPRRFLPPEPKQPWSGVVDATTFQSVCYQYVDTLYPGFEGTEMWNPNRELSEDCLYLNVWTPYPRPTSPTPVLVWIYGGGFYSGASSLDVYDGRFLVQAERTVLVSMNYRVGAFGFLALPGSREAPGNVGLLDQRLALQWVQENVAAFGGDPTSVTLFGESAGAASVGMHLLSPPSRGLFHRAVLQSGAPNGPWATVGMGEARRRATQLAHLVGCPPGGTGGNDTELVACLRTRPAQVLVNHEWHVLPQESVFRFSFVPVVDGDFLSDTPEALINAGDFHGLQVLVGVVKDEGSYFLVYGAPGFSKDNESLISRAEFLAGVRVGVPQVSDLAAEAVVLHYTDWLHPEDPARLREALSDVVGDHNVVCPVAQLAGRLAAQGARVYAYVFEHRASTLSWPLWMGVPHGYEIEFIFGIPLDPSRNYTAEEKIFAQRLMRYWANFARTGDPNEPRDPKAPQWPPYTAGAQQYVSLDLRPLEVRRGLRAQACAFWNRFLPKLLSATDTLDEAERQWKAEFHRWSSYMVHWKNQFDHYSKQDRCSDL
In general terms: In qHTS, concentration-response curves come from the screen itself.
As for `O=C(Nc1cccc(C2=NCCN2)c1)Nc1cccc(C2=NCCN2)c1`, the Potency was 2130 nM (active). With `CO[Si](OC)(OC)OC`, the “activity change, negative = inhibition” value was 1.25% (inactive).

As for `CC(C)=NNC(N)=S`, the “activity change, negative = inhibition” value was 1.03% (inactive). Consider `CC1(C)C2=CCCC(C)(C)[C@]23CC[C@H]1C3`, for which the “activity change, negative = inhibition” value is -1.56% (inactive). Regarding `Cc1c[nH]c2ccccc12`, the “activity change, negative = inhibition” value is 7.21% [at 53.7 µM] (inactive). Regarding `CCOc1nc(F)cc2nc(S(=O)(=O)Nc3c(Cl)cccc3C(=O)OC)nn12`, the “activity change, negative = inhibition” value is 2.01% (inactive). Take `Cc1occc(=O)c1O`: the Potency entry was “inactive”. In the case of `NC(CO)(CO)CO`, the result was inactive. Take `CCNC(=O)/C=C/c1cccc(Br)c1`: the “activity change, negative = inhibition” value was 5.29% [at 53.7 µM] (inactive).

Turning to `Oc1ccc(Cc2ccccc2)cc1`, the “activity change, negative = inhibition” value was 0.802% (inactive). In the case of `CCCCCCCCCCCCCC(=O)O`, the Potency result is “inactive”. As to `C=CC(=O)OCCCCCCOC(=O)C=C`, the Potency result was “inactive”. Consider `CCCCNS(=O)(=O)c1ccccc1`, for which the Potency result is “inactive”.

Consider `CSc1ccc(Cl)cc1`, for which the Potency result is “inactive”. In the case of `CC(=O)[C@@]1(O)CC[C@H]2[C@@H]3C[C@H](C)C4=CC(=O)CC[C@]4(C)[C@H]3CC[C@@]21C`, the “activity change, negative = inhibition” value is -10.9% [at 53.7 µM] (inactive). With `CCN[C@H]1CN(CCCOC)S(=O)(=O)c2sc(S(N)(=O)=O)cc21`, the “activity change, negative = inhibition” value was 4.89% [at 53.7 µM] (inactive).

In the case of `O=C(O)CC(C(=O)O)C(CC(=O)O)C(=O)O` (stereo not given), the Potency entry is “inactive”. With `CCCCCCCCCOC(=O)CCCCC(=O)OCCCCCCC`, the “activity change, negative = inhibition” value is -0.778% (inactive). For `O=C(O)c1cccc(O)c1`, the “activity change, negative = inhibition” value was -16.7% (inactive).

As for `CC(C)CC(=O)CC(C)CC(C)C` (stereo not given), the Potency entry was “inactive”. With `NC(Cc1c[nH]c2ccccc12)C(=O)O` (stereo not given), the “activity change, negative = inhibition” value is 0.31% [at 53.7 µM] (inactive).

With `CCCCOCCOCCSC#N`, the Potency entry is “inactive”. For `ONc1ccccc1`, the “activity change, negative = inhibition” value was 0.915% (inactive). Turning to `COc1ccc(CCC(C)=O)cc1`, the Potency entry was “inactive”. In the case of `CCCCCCOC(=O)C(C)C`, the “activity change, negative = inhibition” value is 2.12% (inactive). Consider `C=CC(=O)CCCCC`, for which the “activity change, negative = inhibition” value is 0.0383% (inactive). As to `c1ccc2c(c1)-c1cccc3c1c-2cc1ccccc13`, the Potency entry was “inactive”.

Take `Nc1c[n+](N2CCOCC2)no1`: the “activity change, negative = inhibition” value was 2.74% [at 53.7 µM] (inactive).

In the case of `NC(=O)NC(N)=O`, the Potency entry is “inactive”. For `CC(=O)Oc1cccc2c1C(=O)c1c(OC(C)=O)cc(C(=O)O)cc1C2=O`, the “activity change, negative = inhibition” value was 7.19% [at 53.7 µM] (inactive). With `Cc1ccc(-c2ccccc2C#N)cc1`, the “activity change, negative = inhibition” value was -2.93% [at 53.7 µM] (inactive). For the compound `O=C(O)Cc1ccccc1Oc1ccc(Cl)cc1Cl`, the “activity change, negative = inhibition” value is 6.91% [at 53.7 µM] (inactive). Take `CCOCCOCCO`: the Potency result is “inactive”. Take `Cc1cccc(C(=O)O)c1O`: the “activity change, negative = inhibition” value was 3.1% [at 53.7 µM] (inactive). In the case of `CCCSSCCC`, the “activity change, negative = inhibition” value was 0.425% (inactive). On the same count and under the same terms, the result for `CN1Cc2cc(C(=O)N3CCC(C4CCNCC4)CC3)ccc2NC(CC(=O)O)C1=O` (stereo not given) reads -6.31% [at 53.7 µM] (inactive). In the case of `CC(=O)OCc1ccc2c(c1)OCO2`, the Potency entry is “inactive”.

As for `O=C(Nc1ncc([N+](=O)[O-])s1)c1cccs1`, the “activity change, negative = inhibition” value was -6.36% [at 53.7 µM] (inactive). With `O=C(O)CN(CCCN(CC(=O)O)CC(=O)O)CC(=O)O`, the activity change, negative = inhibition is 3.08% [at 23.8 µM] (inactive). As for `CCO[Si](CCCN)(OCC)OCC`, the Potency result was “inactive”.
